Source: PubChem
Only some compounds are listed: those with a hit (about 4% of all), similar ones and a draw of the others.
esBAF inh = SWI/SNF esBAF complex inhibition | mouse ES cells, Bmi1-luciferase knock-in reporter, 24 h; 100% = twice the neutral-well signal | reporter increase, % at 12.5 µM | hit rate 2% among 350,000 | AID 602393; in the data active = activation above about 40%; inconclusive = no clear call, values can overlap the other calls;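 also: 0% = median of the plate's neutral control wells and 100% = double that signal; a rise in the Bmi1 reporter signal indicates esBAF inhibition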
TRPM1 prom inh = inhibitors of MITF-driven TRPM1 promoter in melanoma cells; SK-MEL-5 TRPM1 promoter luciferase, 24 h; inhibition, % at 12.5 µM; hit rate 0.83% among 330,000; AID 488899;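 active = mean inhibition across replicates of 60% or more, whatever share of single replicates reaches that level; inconclusive = some that reach 60%, reason not given; inactive = mean inhibition across replicates below 60%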
EWS-Fli inh = inhibitors of EWS/Fli oncoprotein transcriptional activity; A673 NR0B1-luciferase reporter, viability-normalised; inhibition, % at 12.6 µM; hit rate 0.67% among 350,000;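 active = mean inhibition of at least 50% after viability correction, with every replicate also passing that limit; inconclusive = mean reaches 50% but only one of two replicates passes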;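 also: firefly luciferase signal divided by Alamar Blue viability fluorescence both relative to DMSO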
Wnt act = activators of Wnt/beta-catenin signaling; activation, % at 9.35 µM; hit rate 1.2% among 300,000; Wnt/beta-catenin reporter cell assay, activator, plate reader; AID 743398; in the data active = activation above about 30%, passing the limit was not always enough; inconclusive = no clear call, values can overlap the other calls;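 also: 0% = neutral control wells and 100% = positive control wells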
MITF TRPM1 HTS = MITF TRPM1 promoter activation in melanoma cells; hit rate 0.75% among 300,000; SK-MEL-5 TRPM1-promoter luciferase, 24 h; % of positive control, neutral wells = 0; activation, % at 12.5 µM;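 active = mean activation of at least 80% with every replicate also reaching 80%; inconclusive = mean reaches 80% but some replicate falls short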;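 also: 0% = neutral control wells and 100% = parthenolide positive control wells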
PAX8 inh HTS = PAX8 transcriptional activity inhibition | inhibition, % at 12.6 µM | AID 652154 | hit rate 1.2% among 360,000 | RMG-I TPO-luciferase reporter, SteadyGlo, 24 h;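 active = mean replicate inhibition at least 60% with every replicate also reaching 60%; inconclusive = only one of the two criteria is met; inactive = mean below 60% and not all replicates reaching 60%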;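 also: luciferase light reporting Pax8 driven TPO promoter activity; plate controls were median of neutral control wells for no effect and mitoxantrone controls for full effect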
Numbers without * were called inactive; ? = inconclusive; nt = no result shown.

SMILES	esBAF inh	TRPM1 prom inh	EWS-Fli inh	Wnt act	MITF TRPM1 HTS	PAX8 inh HTS
C[C@@H]1CN([C@H](C)CO)C(=O)c2cc(C#CCN(C)C)cnc2O[C@H]1CN(C)S(C)(=O)=O	5	nt	-1	nt	nt	nt
O=c1[nH]c(SCCOc2ccccc2F)nc2ccccc12	nt	-15	-34	4	18	-128
O=C(Nc1cccc(Cl)c1)c1cnc[nH]1	58*	-71	-64	19	71	-72
O=C(C1=C[C@H](C2CCCCC2)C[C@H](OCc2ccc(CO)cc2)O1)N1CCCC1	nt	nt	10	nt	nt	-2
N=c1ccn(CC(=O)c2ccc(-c3ccccc3)cc2)cc1	nt	34	31	-10	-31	83*
c1ccc(-c2ccc(-c3nc(-c4cccnc4)no3)cc2)cc1	4	-41	nt	?	48	nt
COc1ccc(NC(=O)Nc2cccc3c2O[C@@H](CN(C)C(=O)NC2CCCCC2)[C@@H](C)CN([C@H](C)CO)C3=O)cc1	3	nt	-8	nt	nt	-8
O=S(=O)(c1ccc2c(c1)C(=NO)c1cc(S(=O)(=O)N3CCCCC3)ccc1-2)N1CCCCC1	-88	88*	nt	-34	nt	109*
CN1CCN(C(=O)CCCN2C(=O)/C(=C/c3ccccc3)SC2=S)CC1	5	-8	-27	-4	8	8
Brc1ccc(N/N=C(/N=Nc2nn[nH]n2)c2ccccc2)cc1	nt	67*	-14	5	-67	55
COC(=O)c1cnn(-c2nc(-c3ccccc3)cs2)c1N	65*	-56	-91	12	66	-94
Cc1ccc(S(=O)(=O)N(C)C[C@@H]2Oc3ccc(NC(=O)Cc4cn(C)c5ccccc45)cc3C(=O)N([C@@H](C)CO)C[C@H]2C)cc1	5	nt	8	nt	nt	35
Cc1ccc(NC(=O)CN(C)S(=O)(=O)c2cccs2)cc1F	51*	-44	nt	nt	45	nt
COCCOC(=O)N1C(=O)[C@@]2(c3cc(C#Cc4ccc(OC)cc4)ccc31)[C@H](C(=O)NC[C@H](O)c1ccccc1)[C@H]1C(=O)O[C@H](c3ccccc3)[C@H](c3ccccc3)N1[C@@H]2c1ccc(O)cc1	nt	nt	8	nt	nt	nt
CCOc1cccc2cc(C(=O)N3CCc4ccccc4C3)c(=O)oc12	-2	10	nt	nt	-12	nt
CCCc1ccc2oc(C(=O)N(C)Cc3nccs3)c(C)c2c1	52*	-35	nt	13	41	-135
Cc1noc(C)c1NC(=O)Nc1ccc2c(c1)C(=O)N([C@@H](C)CO)C[C@@H](C)[C@@H](CN(C)C(=O)Cc1ccccc1)OCCCC[C@@H](C)O2	-1	nt	0	nt	nt	-11
COc1ccccc1/C=C/C(C)=O	nt	2	nt	2	0	-9
C[C@@H]1CCCCO[C@H](CN(C)Cc2ccccc2)[C@@H](C)CN([C@@H](C)CO)C(=O)c2cc(NS(=O)(=O)c3ccc(Cl)cc3)ccc2O1	-3	nt	7	nt	nt	75*
CCCCN1CCc2c1nc1ccc(Br)cc1c2N	15	66*	-10	0	-67	nt
O=C(NNC(=S)Nc1ccc(Br)cc1)c1cccnc1	nt	-1	-22	-1	-1	-22
CN(C)c1ccc(NC(=O)c2ccc(COc3cccc(Cl)c3)o2)cc1	74*	-10	nt	nt	13	nt
Cc1ccc(Nc2nc(C(=O)N3CCC(C(=O)NC(C)C)CC3)cs2)cc1	nt	-6	-6	58*	10	-13
Cc1ccccc1N(C(=O)Cc1cccs1)C(C(=O)NCC1CCCO1)c1cccnc1 (stereo not drawn)	-1	5	nt	nt	-5	nt
CCn1c(SCC(=O)OCc2ccccc2)nnc1-c1ccco1	-2	-8	4	-2	-5	nt
SMILES	esBAF inh	TRPM1 prom inh	EWS-Fli inh	Wnt act	MITF TRPM1 HTS	PAX8 inh HTS
COc1ccc(NC(=O)C(=O)NCC2CCCN2S(=O)(=O)c2ccc(C)cc2)cc1 (stereo not drawn)	-20	72*	56*	-2	-71	104*
COc1cccc(S(=O)(=O)N(C)C[C@H]2OCc3ccccc3-c3c(n(C)c4ccccc34)C(=O)N([C@H](C)CO)C[C@@H]2C)c1	7	nt	21	nt	nt	66*
Cc1ccc(NC(=O)CN2CCOCC2)cc1	3	2	-3	-2	-3	13
Cc1ccnc(NC(=O)CCNC(=O)c2ccccc2Cl)c1	46*	-24	nt	3	20	14
O=C(O)C1C(c2ccccc2)C(C(=O)Oc2ccccc2)C1c1ccccc1 (stereo not drawn)	-2	-2	nt	nt	1	nt
CCc1ccccc1N(C(=O)CNC(=O)c1ccco1)C(C(=O)NC1CCCC1)c1cccnc1 (stereo not drawn)	-6	-1	-5	-2	2	-11
